High-throughput results from PubChem.
ST2 inh: inhibitors of human ST2 (IL1RL1) binding to IL-33; Q01638; AlphaLISA ST2-Fc/biotin-IL-33 interaction, 1 h; inhibition, % for hits at 17 µM; 78,000 compounds, 2.3% hits; AID 1259354; in the data active = inhibition above about 30%
Target sequence (Q01638 whole entry, looked up): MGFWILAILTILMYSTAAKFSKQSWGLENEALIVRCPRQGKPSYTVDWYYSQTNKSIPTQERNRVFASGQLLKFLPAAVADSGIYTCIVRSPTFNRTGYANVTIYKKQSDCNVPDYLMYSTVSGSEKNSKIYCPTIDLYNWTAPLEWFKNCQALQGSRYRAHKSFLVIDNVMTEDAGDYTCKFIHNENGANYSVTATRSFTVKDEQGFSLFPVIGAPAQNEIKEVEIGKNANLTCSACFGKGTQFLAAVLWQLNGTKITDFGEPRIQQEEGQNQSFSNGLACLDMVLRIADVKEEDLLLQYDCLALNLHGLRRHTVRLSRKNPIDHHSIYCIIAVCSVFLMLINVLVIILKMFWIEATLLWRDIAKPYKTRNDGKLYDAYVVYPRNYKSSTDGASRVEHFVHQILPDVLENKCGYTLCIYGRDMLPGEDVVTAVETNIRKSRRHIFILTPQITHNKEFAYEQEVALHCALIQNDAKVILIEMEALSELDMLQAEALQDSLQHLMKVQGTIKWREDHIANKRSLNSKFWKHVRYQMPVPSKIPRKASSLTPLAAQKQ
Numbers without * were called inactive; i = inactive. Many of the other results were omitted from the sample, so hits are more common in it than they were.

SMILES	ST2 inh
COc1ccc(CNc2oc(COc3ccc(Cl)cc3)nc2C#N)cc1	i
CC12NC(=O)NC(c3cc(Cl)ccc3O1)C2C(=O)Nc1ccc(Cl)cc1 (stereo not drawn)	i
CCOC(=O)CCSc1nc(C)c2cc(C)ccc2n1	i
Cc1cccc2oc(-c3cccc(N=Cc4cc([N+](=O)[O-])cc([N+](=O)[O-])c4O)c3)nc12	i
O=S(=O)(NCc1nc2cccnc2n1Cc1ccc(F)cc1)c1ccc(Cl)cc1	i
COc1ccc(C2C(=C(O)c3ccc(C)cc3)C(=O)C(=O)N2CCN2CCOCC2)cc1 (stereo not drawn)	i
COc1ccc(/C=C2\C(=O)Nc3ccc(Br)cc32)c(OC)c1OC	i
CC(C)C(C(=O)NC1CCCCC1)N1C(=O)c2ccccc2C1=O (stereo not drawn)	i
CC(=O)N1c2ccccc2C(=O)OC1c1cccnc1 (stereo not drawn)	i
COc1cc(C(=O)NCc2c(C)noc2C)nc(OC)n1	i
Cc1ccc(NC(=O)c2ccc(=O)n(Cc3cccc(C)c3)c2)cc1	i
COc1ccc(/C=C(\C#N)[N+](=O)[O-])cc1	i
Cc1nc2ccccc2c(=O)n1CCCO	i
CC(C)[C@H]1NC(=O)[C@@H]2[C@@H](NC(=O)NC3CCCCC3)CCN2C1=O	43.0%*
COc1ccc(OCc2nc(C#N)c(N3CCCC3)o2)cc1	49.0%*
COc1ccc(CNC(=O)C[C@@H]2C[C@@H](C(C)C)[C@H](CNC(=O)c3ccc(C#N)cc3)C=C2C)cc1	i
CCOC(=O)c1c(NC(=O)c2ccc(Br)o2)sc2c1CCC(CC)C2 (stereo not drawn)	i
CN(C)c1ncc(CNCc2cccnc2N2CCCCCCC2)s1	i
CCOC(=O)C1C(=O)C=C(c2cccs2)CC1c1cccc(F)c1 (stereo not drawn)	47.0%*
COc1cc(N/C=C(\C#N)c2nc(-c3cc4ccccc4oc3=O)cs2)c(OC)cc1Cl	i
O=c1[nH]c(/C=C\c2ccccc2Cl)c([N+](=O)[O-])c(=O)[nH]1	i
CCOc1ccc(-c2csc(/C(C#N)=C/c3ccc(N(C)C)cc3)n2)cc1	65.0%*
O=[N+]([O-])c1ccc(Nc2c[nH]c3ccccc23)cc1	42.0%*
OC1CCN(Cc2ccc(Cl)cc2Cl)CC1	i
Cn1c(=O)c2nc3ccc(N)cc3nc2n(C)c1=O	i
SMILES	ST2 inh
CCCC1CC(C)C(=O)N(c2ccccc2Cl)C1=O (stereo not drawn)	i
c1ccc(N=c2scc(-c3ccccc3)n2Cc2ccco2)cc1	62.0%*
CC(=O)Nc1ccc(S(=O)(=O)Nc2ccc3n(c2=O)C[C@H]2C[C@@H]3CN(C(=O)c3ccccc3)C2)cc1	i
Cc1ccnc(NC(c2ccncc2)c2ccc3cccnc3c2O)c1 (stereo not drawn)	i
CC1=N/C(=C\c2ccc(OC(F)F)cc2)C(=O)O1	i
CCc1csc(CNC(=O)c2ccc(N3CCCC(OC)C3)nc2)n1 (stereo not drawn)	i
N#Cc1c(C(F)(F)F)cc(NCCN2CCOCC2)n2c1nc1ccccc12	34.0%*
Cc1nn(S(=O)(=O)c2ccccc2)c(C)c1Sc1ccc([N+](=O)[O-])cc1	i
Cc1ccc2cccc(OCCOc3ccccc3)c2n1	i
O=C(Nc1ccc([N+](=O)[O-])cc1Cl)c1cc(I)ccc1Cl	31.0%*
Cc1ccc(-n2nc3c(c2NC(=O)c2c(F)cccc2Cl)CS(=O)C3)cc1 (stereo not drawn)	i
COc1ccc2cc3cc(C(=O)Nc4cc(Cl)ccc4OC)oc3nc2c1	i
CN(CCc1ccccn1)[C@H]1[C@@H]2OC[C@@H](O2)[C@@H](NCc2ccc(F)cc2)[C@@H]1O	32.0%*
c1ccc(N=c2scc(-c3ccccc3)n2CCN2CCOCC2)cc1	i
Cc1cc(Nc2ccccc2)nc(Nc2ccc(NC(=O)C3CCCCC3)cc2)n1	i
COCCN(Cc1nc(C2CC2)no1)C(C)C	i
CCc1ccc(CN(C)Cc2cnc3c(-c4ccccc4)cnn3c2)nc1	i
Cn1nc(-c2ccc(Cl)cc2)c2cc(C(=O)Nc3ccc4c(c3)OCCO4)sc21	i
CCN(CC)C(=O)Cn1cnc2sc(C(=O)NCc3ccc(F)cc3)c(C)c2c1=O	i
COC(=O)c1c(NC(=O)COc2ccc(F)cc2)sc(C)c1C	i
O=C(NCC1c2ccccc2CCN1C(=O)Cn1cnc([N+](=O)[O-])n1)C1CCCCC1 (stereo not drawn)	i
Cc1ccc(-c2n[nH]c(Cc3ccccc3)n2)cc1NC(=O)C1CCCO1 (stereo not drawn)	i
COCC(=O)Nc1ncc(S(=O)(=O)c2ccc([N+](=O)[O-])cc2)s1	38.0%*
O=C(NCc1cccnc1)c1ccc2c(Cl)c3c(nc2c1)CCCC3	i
COc1ccc(OC)c(NC(=O)c2c(OC)cccc2OC)c1	35.0%*
SMILES	ST2 inh
Cc1c(Cl)c(C)c([N+](=O)[O-])c(O)c1C=Nc1ccc(F)cc1	i
CCCCOc1ccc(C(=O)Nc2ccc(OCC)cc2[N+](=O)[O-])cc1	i
COCCCNC(=O)CN1CCN(Cc2ccc(F)cc2Cl)C1=O	i
O=C(O)c1cccc(NC(=O)C(c2ccccc2)c2ccccc2)c1	i
COc1ccc(N=Cc2ccc(Oc3ccc([N+](=O)[O-])cc3[N+](=O)[O-])c(OC)c2)cc1	34.0%*
CCN(Cc1ccccc1)S(=O)(=O)c1nc(C)c(Cl)c(C)c1C#N	i
O=C(Nc1ccc(O)cc1)C1Cc2ccccc2CN1S(=O)(=O)c1cccs1 (stereo not drawn)	i
O=[N+]([O-])c1cccc(-c2noc([C@@H]3C[C@@H](O)CN3Cc3ccc(CO)o3)n2)c1	58.0%*
O=C(c1ccc(Cl)cc1)N1CCN(c2ccc([N+](=O)[O-])c(N3CCOCC3)c2)CC1	i
CCOC(=O)c1c(C)n(-c2ccccc2)c2ccc(OC(=O)c3ccco3)cc12	i
Cc1cc(C(F)(F)F)c(C#N)c(SCC(=O)c2ccc([N+](=O)[O-])cc2)n1	60.0%*
CNc1nc2c(C)cccn2c(=O)c1C=NCCO	83.0%*
O=C(Nc1ccccc1O)c1ccc(S(=O)(=O)c2ccc(Cl)cc2)cc1	i
CCSc1nc2c(c(=O)[nH]1)C(c1cccs1)C1=C(CC(C)(C)CC1=O)N2 (stereo not drawn)	i
COc1ccc(S(=O)(=O)Nc2cc(C)cc(C)c2)cc1	i
O=[N+]([O-])c1ccc(N2CCN(CCc3ccccc3)CC2)cc1	i
CCC1CCC(NCCCN2CCOCC2)CC1 (stereo not drawn)	i
O=C1c2ccccc2-c2ccc(Br)cc21	32.0%*
O=C(NCc1cccs1)c1ccc(Cl)cc1[N+](=O)[O-]	i
Cc1cc(N2CCOCC2)nc2ccc(NC(=O)CCC(=O)Nc3ccc(F)cc3F)cc12	i
COc1ccc(-n2ccnc2CN2CCN(CC3CCCCC3)C(CCO)C2)cc1 (stereo not drawn)	i
O=C1NC(C(=O)NCc2cccnc2N2CCCCCCC2)CO1 (stereo not drawn)	i
COc1ccccc1-c1cccc(C(=O)NCC2CC(=O)N(C(C)C)C2)c1 (stereo not drawn)	i
C/C(=C\C(=O)c1ccc(Cl)cc1)Nc1ccccc1O	30.0%*
O=c1cc(Cc2nnc(SCc3ccc(F)cc3)n2-c2ccccc2)[nH]c(=O)[nH]1	i
SMILES	ST2 inh
CCCCN(C)CCCNC(=O)CN1C(=O)/C(=C\c2cccc(Cl)c2)Sc2ccccc21	43.0%*
CCOc1ccc2c3c(c(=O)oc2c1)CCC3	i
COc1ccc(OC)c(NC(=O)c2cc3ccccc3o2)c1	i
Cc1cccn2c(=O)c(C=NCc3ccccc3)c(NCCO)nc12	i
c1ccc(N2CCN(Cc3ccco3)CC2)cc1	i
CSc1cccc(NC(=O)COc2c(C)cccc2C)c1	i
